PNC assembly inh: High Content Assay for Compounds that inhibit the Assembly of the Perinucleolar Compartment. AID 2417, 2010. hit rate 3.1% among 140,000. PC3M PTB-GFP, PNC prevalence imaging, 16 h; stronger effect = lower value. activity change (PNC), negative = inhibition, % at 10 µM;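 active = readout at or below -70, meaning at least 70% loss of cells showing the perinucleolar compartment, a nuclear body marking cancer cells; inconclusive = readout between -30 and a set limit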;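 note: plate controls were DMSO wells for no effect and camptothecin positive control wells for full effect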
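Read-out is percentage of cells bearing a perinucleolar compartment, from automated 20x imaging of fixed, Hoechst-stained PC3M PTB-GFP cells. Cells were seeded 4 h, then exposed 16 h to compound (23 nl of library stock) in duplicate plates.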
ALDH1A1 inh: qHTS Assay for Inhibitors of Aldehyde Dehydrogenase 1 (ALDH1A1); Potency, µM (doses to about 75.3 µM), without a hit: at the top dose activity, negative = inhibition, hits mostly inhibitors; Aldehyde dehydrogenase 1A1 (Homo sapiens), P00352; Purified ALDH1A1, NADH fluorescence, propionaldehyde substrate; hit rate 7.3% among 220,000;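 note: potency is the fitted concentration of half-maximal effect; plate controls were no enzyme wells and a reference inhibitor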
Target sequence (P00352 whole entry, looked up): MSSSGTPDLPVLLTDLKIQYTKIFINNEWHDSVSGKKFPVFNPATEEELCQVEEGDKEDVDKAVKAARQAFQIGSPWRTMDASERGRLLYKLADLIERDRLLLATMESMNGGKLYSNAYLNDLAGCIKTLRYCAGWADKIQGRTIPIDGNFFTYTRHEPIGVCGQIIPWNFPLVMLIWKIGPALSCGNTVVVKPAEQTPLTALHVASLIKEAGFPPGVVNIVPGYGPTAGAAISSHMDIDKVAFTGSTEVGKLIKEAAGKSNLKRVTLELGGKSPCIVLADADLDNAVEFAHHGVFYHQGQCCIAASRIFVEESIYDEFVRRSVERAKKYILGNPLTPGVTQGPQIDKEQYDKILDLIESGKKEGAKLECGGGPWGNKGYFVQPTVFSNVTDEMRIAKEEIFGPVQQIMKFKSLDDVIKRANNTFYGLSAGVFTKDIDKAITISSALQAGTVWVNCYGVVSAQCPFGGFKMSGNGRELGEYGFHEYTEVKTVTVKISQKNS
IMPase Li cell: qHTS Assay for Identifying the Cell-Membrane Permeable IMPase Inhibitors: Potentiation with Lithium; Potency, µM (titrated, usually from 59.4 µM), for inactives: at the highest dose activity, negative = IMPase inhibition, actives largely listed as inhibitors; CHO-M1 cells, IP1 TR-FRET (IP-One), carbachol + lithium; hit rate 0.35% among 210,000; AID 1457, 2008; active = well fitted curve in the direction sought with a large enough effect; inconclusive = small, poorly fitted or top-dose-only effect, or another doubt; inactive = no such curve, though single readings can be large; an effect the other way counts as inactive or inconclusive;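 note: IP1 builds up when IMPase is blocked and the TR-FRET signal falls; potency is the fitted concentration of half-maximal effect; plate controls were basal vehicle for no effect and high inhibitor control for full effect; nearly all actives have a fitted effect of over 50% in size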
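Concentration–response in CHO-M1 cells, lithium-potentiated; 30 min at 37C. IP1 detected by competitive TR-FRET after 10 min lysis at RT. Hill-fitted AC50.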
HPGD block: qHTS Assay for Inhibitors of HPGD (15-Hydroxyprostaglandin Dehydrogenase). 15-hydroxyprostaglandin dehydrogenase [NAD(+)] (Homo sapiens), P15428. purified HPGD, NADH fluorescence kinetic, PGE2 substrate. Potency, µM, inactives show at the highest dose activity change, negative = inhibition, actives largely listed as inhibitors. hit rate 4.3% among 150,000. AID 894, 2007; note: potency is the fitted concentration of half-maximal effect
Target sequence (P15428 whole entry, looked up): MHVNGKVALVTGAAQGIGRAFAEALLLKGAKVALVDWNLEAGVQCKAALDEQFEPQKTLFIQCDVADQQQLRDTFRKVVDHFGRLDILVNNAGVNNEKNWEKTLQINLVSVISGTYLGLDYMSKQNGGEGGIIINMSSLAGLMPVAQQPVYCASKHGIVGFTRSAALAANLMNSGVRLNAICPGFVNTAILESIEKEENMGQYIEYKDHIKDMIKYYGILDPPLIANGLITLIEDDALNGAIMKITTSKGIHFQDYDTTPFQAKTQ
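20 nM HPGD preincubated 15 min at room temperature with compound in 50 mM Tris-HCl pH 8, 0.01% Tween 20. Started with 1 mM NAD+ and 30 uM prostaglandin E2; NADH fluorescence (360/450 nm) read 5 times over 30-s intervals, last minus first.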
12-hLO inh: qHTS Assay for Inhibitors of 12-hLO (12-human lipoxygenase); Potency, µM (titrated, usually from 57.1 µM), for the others: at the top dose activity change, negative = inhibition, actives largely listed as inhibitors; Polyunsaturated fatty acid lipoxygenase ALOX12 (Homo sapiens), P18054; hit rate 0.12% among 150,000; purified 12-hLO, xylenol orange hydroperoxide absorbance; AID 1452, 2008; active = well fitted curve in the direction sought with a large enough effect; inconclusive = small, poorly fitted or top-dose-only effect, or another doubt; inactive = no such curve, though single readings can be large; an effect the other way counts as inactive or inconclusive; note: potency is the fitted concentration of half-maximal effect; nearly all actives have a fitted effect of over 55% in size
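Purified human 12hLO (150 nM), preincubated 15 min with compound, then 40 uM arachidonic acid for 30 min, room temperature, Hepes pH 7.0 with 0.01% Triton X-100. Hydroperoxide detected by ferrous iron/xylenol orange; 573/405 nm absorbance ratio gives reaction progress.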
IMPase cell inh: qHTS Assay for Identifying the Cell-Membrane Permeable IMPase Inhibitors; Inositol monophosphatase 1 (Rattus norvegicus), P97697; CHO-M1 cells, IP1 accumulation, HTRF TR-FRET ratio; inhibition (IP1 accumulation), % at 46.1 µM; 120,000 tested, under 10 active; AID 901, 2007; active = well fitted curve in the direction sought with a large enough effect in the signal ratio, not every such curve was filed as active; inconclusive = small, poorly fitted or top-dose-only effect, or a change in a side signal; inactive = no such curve, though single readings can be large or run the other way; the % refers to the signal ratio;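 note: cells stimulated with carbachol in lithium chloride buffer; plate controls were DMSO basal wells for no effect and reference inhibitor wells for full effect; higher means more IMPase inhibition seen as more IP1 and lower FRET ratio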
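Carbachol-driven Gq signalling in CHO-M1 cells (2000/well) generates IP1. Compounds that block IMPase raise IP1 and so reduce the FRET signal from Eu-anti-IP1 and d2-IP1 after a 10 min room-temperature lysis.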
An asterisk follows results filed as active; u = inconclusive; x = no result given; ! = a repeat was not active; [ ] = remark or other dose. The list is not random: actives were taken first. Their share in the collection is about 11%. Unless noted, calls come from the whole dose curve; as a rule, active = well fitted inhibition curve with a large enough effect (not every such curve was filed as active); inconclusive = small, poorly fitted or top-dose-only effect, or another doubt; inactive = no such curve, though single readings can be large or run the other way. Unless noted, % is set by controls: 0 for no effect and ±100 for the full control effect.

SMILES | PNC assembly inh | ALDH1A1 inh | IMPase Li cell | HPGD block | 12-hLO inh | IMPase cell inh
COc1ccc(-c2nnc(SCC(=O)c3ccc([N+](=O)[O-])cc3)o2)cc1OC | x | x | x | x | x | 5
CCC1(CC)NC(=O)N(CC(=O)Nc2sc3c(c2C(N)=O)CCC3)C1=O | 27 | 22µM* | 18%[38.3 µM] | u | -8% | 9
Cc1ccc(C(=O)CNc2cccc(Cl)c2)cc1 | 26 | 22µM* | 10% | -9% | -15% | 14
Cc1nn2c3c(cnc2c1-c1ccccc1)C(=O)CC(c1ccco1)C3 (centres undefined) | -20 | 25µM* | -6%[38.3 µM] | -13% | -7% | 13
O=c1c(-c2ccco2)[n+]([O-])c2ccccc2n1OCc1ccccc1F | -2 | u | 37%[38.3 µM] | -7% | 0% | 5
S=c1[nH]nc(-c2cccnc2)n1Cc1ccccc1 | 37 | 14µM* | 27%[38.3 µM] | -27% | 20% | -5
N#CCCn1cc(/C=C2\NC(=S)N(c3ccccc3)C2=O)c(-c2ccc(F)cc2)n1 | x | 25µM* | 6% | x | x | x
COc1ccc(-c2nc(-c3ccccc3)oc2Nc2c(C)cccc2C)cc1 | x | 1% | 14% | -8% | -2% | x
C=C[C@@](C)(O)CC[C@@H]1[C@@]2(C)CCCC(C)(C)[C@@H]2CC[C@@]1(C)O | x | 40µM*! | -7% | -9% | -3% | -4
C/C(=N\NS(=O)(=O)c1ccc(C)cc1)c1cc2ccccc2oc1=O | x | 16µM* | -6% | x | x | x
COc1ccc(O[C@H]2C=C[C@@H](c3ccccc3)O[C@H]2CO/N=C(/C)CCC(=O)OC[C@@H]2O[C@H](C#Cc3ccccc3)C=C[C@@H]2Oc2ccc(C)cc2)cc1 | x | -5%[13.5 µM] | x | x | x | x
Cc1nc(SCC(=O)Nc2ccccc2)c2oc3ccccc3c2n1 | u | u | x | x | -2% | -5
O=C(Cn1nc2ccccc2n1)N/N=C/c1cc(Cl)cc([N+](=O)[O-])c1O | x | 14µM* | 4% | x | x | x
O=C(O)C(Cc1c[nH]c2ccccc12)NS(=O)(=O)c1ccc(Cl)cc1 (centres undefined) | x | u | 1% | x | x | x
Cc1ccccc1-c1cc(-c2ccccc2O)on1 | 6 | 5% | 14%[38.3 µM] | 14µM* | -8% | 11
O=C(N/N=C/C(Cl)=C/c1ccccc1)c1ccco1 | x | -16% | 7% | x | x | x
C[C@@]12C=CC(=O)C=C1CC[C@@H]1[C@@H]2[C@H](O)C[C@]2(C)[C@@H]1CC[C@]2(O)C(=O)CO | x | 10%[20.9 µM] | 0% | -5% | 0%[25.6 µM] | -2[20.6 µM]
CC(/C=C/c1ccco1)=N/NC(=O)Cc1cccs1 | 17 | 2.8µM* | 7%[38.3 µM] | -21% | -13% | -3
COC(=O)c1ccc(CC(=O)c2c(C)cc(O)cc2O)o1 | -19 | 28µM* | x | x | u | 4
Cn1c2c(c(=O)n(C)c1=O)C(c1ccccc1C(F)(F)F)CC(=O)N2 (centres undefined) | x | x | x | x | x | 6
Cc1ccc(C(=O)OCC2OC3OC(C)(C)OC3C2O)cc1 (centres undefined) | -30 | 0% | 0% | 4µM* | 3% | 6
CC1(C)CC[C@]2(C(=O)O)CC[C@@]3(C)C(=CCC4[C@@]5(C)CCC(O)C(C)(C)C5CC[C@@]43C)C2C1 (some centres undefined) | x | 4% | -1% | 0% | -1% | x
O=C(c1ccc2c3c(cccc13)CC2)N1CCOCC1 | -21 | 14µM* | -3%[38.3 µM] | 11µM* | -17% | 9
COc1ccc(C)cc1NC(=O)N1CCCc2ccccc21 | x | -64% | 25µM* | x | x | x
CC(C)c1c(O)nc(SCCN2CCOCC2)[nH]c1=O | -29 | u | -12%[38.3 µM] | -3% | -7% | 1
SMILES | PNC assembly inh | ALDH1A1 inh | IMPase Li cell | HPGD block | 12-hLO inh | IMPase cell inh
Cc1ccc(OCC(=O)OCCN2C(=O)c3ccccc3C2=O)cc1C | 15 | 0% | -3% | -6% | -1% | x
CC(=O)C1=C(O)C(=O)N(c2ccc(C(=O)O)cc2)C1c1ccccc1 (centres undefined) | -7 | -4% | -16%[38.3 µM] | u | 8% | -18
O=C(COc1ccc(C(=O)c2ccc(F)cc2)cc1)NCc1ccc(F)cc1 | 8 | -13% | 12% | -17% | -4% | 11
Cc1nc([N+](=O)[O-])c(C(=O)OCc2cccc(Br)c2)n1C | x | -9% | -6% | x | x | x
Cc1nc(N2CCCCC2)sc1C(=O)c1cccc([N+](=O)[O-])c1 | x | 10µM* | 27% | x | x | x
COc1cc2nc(N3CCN(C(=O)OCc4ccccc4)[C@H](C(=O)NC(C)(C)C)C3)nc(N)c2cc1OC | x | x | x | x | -4% | 10
CCCOC(=O)c1ccc(NC(=O)Oc2ccccc2)cc1 | -28 | 25µM* | 18%[38.3 µM] | u | 1% | -2
CN1C(=O)CC(N2CCC(C(N)=O)(N3CCCCC3)CC2)C1=O (centres undefined) | -11 | 8% | -10%[38.3 µM] | -7% | -4% | -11
COc1ccccc1N(CC(=O)Nc1ccccc1F)S(C)(=O)=O | x | x | x | x | x | 2
CCc1ccc(S(=O)(=O)Nc2ccc(O)c(C(=O)O)c2)cc1 | x | u | x | -9% | -7% | x
CCOc1ccc(N(C)S(=O)(=O)c2ccc3[nH]cc(C(=O)NCC4CCCO4)c(=O)c3c2)cc1 (centres undefined) | u | -19% | 13%[38.3 µM] | 14µM* | -12% | 4
COc1ccc2c(c1)C(c1ccc3c(c1)OCO3)CC(=O)O2 (centres undefined) | x | -3% | -9% | -8% | -4%[0.00818 µM] | x
COc1ccc(NC(=O)c2ccco2)cc1NC(=O)c1ccccc1[N+](=O)[O-] | x | x | x | x | x | -6
C=CCn1c(NC(=O)CC)c(C(=O)OCC)sc1=S | 1 | u | -1%[38.3 µM] | 20µM* | 2% | 1
Cc1ccc(NC(=S)N(CCN(C)C)Cc2cc3cc(C)cc(C)c3[nH]c2=O)cc1 | -116* | 13% | 2% | -4% | 0% | x
N#Cc1c(NC(=O)CN2CCN(C(=O)c3ccco3)CC2)sc2c1CCCCC2 | -26 | 7.1µM* | -13%[38.3 µM] | 8.9µM* | 1% | 8
Cc1cc(/C=C2\Cc3ccccc3C2=O)c(C)n1-c1ccccc1 | u | 7.9µM* | 14% | u | -7% | x
O=C(Nc1cccc(S(=O)(=O)N2CCOCC2)c1)c1ccc2c(=O)n3c(nc2c1)CCCCC3 | x | 5.6µM* | 22% | x | x | x
COc1ccc(-c2nnc(SCc3nnc(-c4ccccc4)o3)n2-c2ccccc2)cc1 | u | -2% | -6%[38.3 µM] | 7.9µM* | 2% | -7
OC[C@@H](O)[C@@H](O)CCc1ccccc1 | x | -1% | 6% | -4% | x | x
NC(=O)N1CCN(C(=O)c2ccco2)CC1 | u | 20µM* | 24%[38.3 µM] | -14% | 9% | 2
COc1cc(OC)nc(NC(=O)CS(=O)(=O)c2ccccc2)n1 | -119* | -9% | 8% | -3% | 3% | 13
CCOC(=O)c1sc(-c2ccc(OC)cc2)cc1NC(C)=O | 55 | u | 11µM* | u | 3% | x

Assay outcomes from PubChem BioAssay.
